Screens from PubChem.
An excerpt weighted towards active compounds, which were near 4% of everything screened.
PK Bst: alters activity of Bacillus stearothermophilus pyruvate kinase; Potency, µM; AID 361; 51,000 compounds, 1.2% hits; purified pyruvate kinase, luminescence ATP production; ribose 5-phosphate activator present at AC10; in the data active = potency below about 11 µM; inconclusive = mostly about 12 µM to 25 µM;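 the screen sought inhibitors and activators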
TSHR ag: TSH receptor (human) agonism. P16473. HEK293-CNG-TSHR cells (CNG channel as cAMP sensor), membrane potential dye, cAMP. Potency, µM (top dose mostly 57.1 µM), most hits filed as activators. 73,000 compounds, 0.48% hits; active = well fitted activation curve with a large enough effect in the main read-out, with a control signal flat, not every such curve was filed as active; inconclusive = small, poorly fitted or top-dose-only effect, or a change in a side signal; inactive = no such curve, though single readings can be large or run the other way; reference of the percent scale not stated here;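 note: the control signal comes from parental cells without the receptor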
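cAMP rise detected as CNG-channel membrane depolarization by fluorescent dye (emission 590 nm), 30 min after compound, following 60 min dye loading containing 100 uM RO 20-1724 at room temperature. Cells: TSHR/CNG HEK 293, with parental CNG HEK 293 as control.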
HEK293 cAMP cs: raises cAMP in parental HEK293 cells, TSHR agonist counter-screen; parental HEK293 CNG cAMP sensor, membrane potential fluorescence; 73,000 compounds, 2.5% hits; Potency, µM (top dose mostly 57.1 µM), usual class: activators; note: nearly all actives have a fitted effect of over 55% in size
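Parental HEK 293 cells stably expressing a modified CNG channel (no TSHR) report cAMP rise as membrane depolarization. Membrane potential dye with 100 uM RO 20-1724 was loaded for 60 min at room temperature, then compound added for 30 min; fluorescence read at 590 nm.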
GBA activity: modulators of human glucocerebrosidase; P04062; 48,000 compounds, 1.1% hits; purified enzyme, resorufin glucoside fluorescence (screen aimed at inhibitors), 20 min; Potency, µM; in the data active = potency below about 15 µM; inconclusive = mostly about 16 µM to 33 µM;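 note: the screen sought inhibitors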
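Normal human glucocerebrosidase (0.2 nM final) was assayed with resorufin β-D-glucopyranoside (30 uM final) in 50mM citric acid/KH2PO4, 10mM sodium taurocholate, 0.01% tween-20, pH 5.9. Compounds were titrated; fluorescence (Ex 548, Em 600) read after 20 min at RT.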
Caspase-1 inhib: blocks human caspase-1 allosterically or competitively; Potency, µM (highest dose often 57.5 µM), most hits filed as inhibitors; Caspase-1 enzyme, Ac-WEHD-AFC fluorogenic rate; 75,000 compounds, 0.03% hits
Target sequence (P29466 120-297 limits assumed): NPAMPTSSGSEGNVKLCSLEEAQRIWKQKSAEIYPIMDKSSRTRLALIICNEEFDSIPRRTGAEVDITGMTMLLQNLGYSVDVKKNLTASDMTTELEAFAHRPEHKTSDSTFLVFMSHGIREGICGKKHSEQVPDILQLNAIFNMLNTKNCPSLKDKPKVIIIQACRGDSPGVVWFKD
Target sequence (P29466 317-404 limits assumed): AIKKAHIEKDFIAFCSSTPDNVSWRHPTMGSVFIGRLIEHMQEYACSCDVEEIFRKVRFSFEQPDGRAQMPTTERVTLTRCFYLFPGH
Casp7 inh: caspase-7 (human) inhibition, allosteric or competitive | recombinant caspase-7, Ac-DEVD-AFC fluorescence rate | AID 889 | Potency, µM (doses to about 57.5 µM), most hits filed as inhibitors | 75,000 compounds, 0.02% hits | P55210; active = well fitted inhibition curve with a large enough effect in the main read-out, with a control signal flat, not every such curve was filed as active; inconclusive = small, poorly fitted or top-dose-only effect, or a change in a side signal
Numbers stand for hits; 0 = inactive; ? = inconclusive; - = no result shown; [ ] = another dose, or the depositor's remark. Unless noted, calls come from the whole dose curve; as a rule, active = well fitted curve in the direction sought with a large enough effect; inconclusive = small, poorly fitted or top-dose-only effect, or another doubt; inactive = no such curve, though single readings can be large; an effect the other way counts as inactive or inconclusive.

SMILES	PK Bst	TSHR ag	HEK293 cAMP cs	GBA activity	Caspase-1 inhib	Casp7 inh
Oc1ccc(Cn2c(-c3ccc(O)cc3)nc3ccccc32)cc1	-	0[11.4 µM]	0[11.4 µM]	-	0[11.5 µM]	0[11.5 µM]
O=C(O)c1ccc(F)c(S(=O)(=O)Nc2cccc(F)c2)c1	-	0	0	-	0	0
CN1CCN(C(=O)c2nc3ccc(Cl)cc3[nH]2)CC1	-	0	0	-	0	0
On1onc2c3cc(-c4ccccc4)nc3ccc21	0	0	0	15	0	0
O=C(Nc1cccc(F)c1)N1CCCC2(CCN(C(=O)c3cccc(F)c3)CC2)C1	-	?	?	-	0	0
COc1ccc(/C=N/n2cc(-c3ccccc3)nc2N)cc1	-	0	0	-	0	0
Cn1c(=O)c2cn(-c3ccc4c(c3)OCCO4)cc2n(C)c1=O	5.65	0	0	0	0	0
CCN(CCCNC(=O)C1CCC(=O)N1Cc1ccc(F)cc1)c1cccc(C)c1 (stereo unspecified)	0	0	0	14.9	0	0
CN(C)Cc1ccccc1-c1nccc(N(C)Cc2ccco2)n1	-	?	32µM	-	0	0
O=C(Nc1ccc(Oc2ccccc2)cc1)C1CCCO1 (stereo unspecified)	-	0	0	-	0	0
COc1ccc2oc(-c3ccccc3)c(C(N)=O)c2c1	-	?	?	-	0	0
O=C1c2ccccc2C(=O)N1Cc1ccc2c(c1)OCO2	0	?	?	0	0	0
Cc1ccc(C(=O)/C=C/Nc2ccccn2)cc1	0.75	-	-	-	-	-
Cc1occc1C(=O)Nc1cc(=O)n(C)c(=O)n1C	0	0	0	0	0	0
Cc1cc(C)c(C)c(S(=O)(=O)NCc2ccco2)c1C	11	?	?	0	0	0
CCSC1(SCC)N=C(N)C2(C#N)C(c3ccccc3)NC(C)=C(C)C12C#N (stereo unspecified)	0	25.1µM	0	0	0	0
CC(=O)N(O)[C@@H]1c2cc(C#N)ccc2OC(C)(C)[C@H]1O	-	0	0	-	0	0
c1cncc(-c2nc(NCc3ccco3)c3ccccc3n2)c1	0	?	25µM	0	0	0
CC(O)c1nc2ccccc2n1Cc1nnc(-c2ccc(Cl)cc2)o1 (stereo unspecified)	2.5	0	0	0	0	0
COc1cc(NC(=O)C2COc3ccccc3O2)c(OC)cc1Cl (stereo unspecified)	0	?	15.8µM	0	0	0
CCOC(=O)c1[nH]c(C)c(C(=O)NC2CCCC2)c1C	-	?	25µM	-	0	0
Cn1c(=O)c(CCc2ccccc2)nc2cnc(OCc3ccccc3)nc21	-	?	1µM	-	0	0
c1cc2c(cc1-c1cnc3n1CCC3)OCCO2	-	?	20µM	0	0	0
C=C(c1cccc2ccccc12)P(=O)(O)O	0.17	0	0	0	0	0
CCc1nnc(NC(=O)CSc2nnc(-c3ccoc3C)n2CC(C)C)s1	0	0	0	0	0	0
SMILES	PK Bst	TSHR ag	HEK293 cAMP cs	GBA activity	Caspase-1 inhib	Casp7 inh
CCCCCCCN	-	0	0	-	0	0
O=C1c2ccccc2C(=O)N1C[C@]1(C(=O)O)NCCS1(=O)=O	-	0[11.4 µM]	0[11.4 µM]	-	0[11.5 µM]	0[11.5 µM]
COC(=O)c1[nH]c2ccc(C)cc2c1NC(=O)CCN1CCN(Cc2ccc3c(c2)OCO3)CC1	0	0	0	0	0	0
CCCCC(=O)NC1(C(F)(F)F)C(=O)N(Cc2ccco2)C(C)=C1C(=O)OC (stereo unspecified)	0	16µM	0	0	0	0
COC(=O)[C@@]1(Cc2ccccc2)[C@H]2c3cc(C(=O)N(C)C)n(Cc4ccsc4Br)c3C[C@H]2CN1C(=O)c1ccccc1	-	?	3.2µM	-	0	0
O=C(Nc1ccc2c(c1)Cc1ccccc1-2)[C@@H]1[C@H](C(=O)O)[C@]2(Cl)C(Cl)=C(Cl)[C@@]1(Cl)C2(Cl)Cl	-	0[11.4 µM]	0[11.4 µM]	-	0[11.5 µM]	0[11.5 µM]
c1cn(CCCNc2ncnc3sc4c(c23)CCC4)cn1	-	0	0	-	0	0
O=c1c2c(nc3c(-c4ccc(Cl)cc4)c[nH]n13)CCCC2	3.2	0	0	6.5	0	0
Cc1ccc(C(=O)CSc2nnc(-c3ccco3)n2Cc2ccccc2)cc1	0	?	12.6µM	0	0	0
COc1ccc(C(=O)/C=C/Nc2cccc(C)n2)cc1OC	0.63	-	-	-	-	-
N#Cc1nc(COc2ccc(Br)cc2)oc1NCCCn1ccnc1	0	-	0	14.4	0	0
Cc1ccc(S(=O)(=O)N2CCC(C(=O)NC3CCCCCC3)CC2)cc1	-	0[11.4 µM]	0[11.4 µM]	-	0	0
